{"source": "ChEMBL document CHEMBL3433997", "about": "“St. Jude Leishmania screening dataset” (2016)"}
{"target": "Hexose transporter 1 (Plasmodium falciparum) (UniProt O97467)", "assay": "ST_JUDE_LEISH: Cytotoxicity at 2uM final concentration against transgenic Leishmania Mexicana promastigotes LmPfHT that are glucose transport deficient and complemented with the Plasmodium falciparum hexose transporter. Activity is measured by DNA content using SYBR green in vitro", "format": "functional", "units": {"inhibition": "%"}}
{"smiles": "COc1ccc2nccc([C@@H](O)CN3CCC(NCc4cc5oc(=O)[nH]c5cc4Cl)CC3)c2c1", "inhibition": -1.56}
{"smiles": "O=C(C1CCN(C(c2ccccc2)c2ccc(Cl)c(Cl)c2)CC1)N1CC=CC1", "note": "(centres undefined)", "inhibition": 3.99}
{"smiles": "CC(CNCc1cn(Cc2cc(Br)cc(Br)c2)c2ccccc12)CNc1cc(=O)c2ccccc2[nH]1", "note": "(centres undefined)", "inhibition": 1.26}
{"smiles": "Cc1c(C(=O)C2CC2CN2CCC(N3CCCCC3)CC2)sc2ccccc12", "note": "(centres undefined)", "inhibition": -0.31}
{"smiles": "COc1ccc2nc(-c3ccccc3)cc(NCCCNc3cc(-c4ccccc4)nc4ccc(OC)cc34)c2c1", "inhibition": 2.6}
{"smiles": "O=c1[nH]ccc2nc(N[C@@H]3CCCNC3)nc(Nc3ccc(S(=O)(=O)N4CCOCC4)cc3)c12", "inhibition": 2.1}
{"smiles": "COc1ccc2nccc([C@@H](O)CN3CCC(NCCOc4cc(F)cc(F)c4)CC3)c2c1", "inhibition": 19.3}
{"smiles": "CCCCCCNc1cc(C)nc2ccc(OC)cc12", "inhibition": 11.4}
{"smiles": "CN(Cc1cc(C(F)(F)F)cc(C(F)(F)F)c1)C(=O)C(Cc1ccc(F)cc1)C1CCCNC1", "note": "(centres undefined)", "inhibition": 4.23}
{"smiles": "O=C(CNCC1CCCCC1)Nc1cc(C(F)(F)F)ccc1Cl", "inhibition": 0.51}
{"smiles": "CCN(Cc1cccc2ccccc12)c1ccc2nc(N)nc(N)c2c1", "inhibition": 99}
{"smiles": "Cc1c(C(=O)Nc2cc(Sc3ccc(F)cc3)cc([N+](=O)[O-])c2)sc2ncn(Cc3cccc(F)c3)c(=O)c12", "inhibition": -2.45}
{"smiles": "O=C(NC(=O)c1ccccc1)NC1CCN(c2ccnc3cc(Cl)ccc23)C1", "note": "(centres undefined)", "inhibition": 1.75}
{"smiles": "CCCCCCN1CCCN(Cc2cccc(C(=O)Nc3ccc(C(C)(C)C)cc3)c2)CC1", "inhibition": 0.8}
{"smiles": "CCn1ccc2c(N3CCCCS3(=O)=O)cc(C(=O)N[C@@H](Cc3ccccc3)[C@H](O)CNC(C)(C)c3cccc(C(F)(F)F)c3)cc21", "inhibition": -1.1}
{"smiles": "O=C(Nc1ccc(-c2ccc(-c3nc4ccccc4[nH]3)cc2)cc1)Nc1ccc(Cl)c(Cl)c1", "inhibition": 2.21}
{"smiles": "COc1ccc(Cn2ccc3c4c(N)nc(N)nc4ccc32)cc1", "inhibition": 89.3}
{"smiles": "C=CCOc1ccc(C2C(C(=O)OC)=C(C)NC3=C2C(=O)c2ccccc23)cc1OC", "note": "(centres undefined)", "inhibition": 4.51}
{"smiles": "CCNC(C)(C)CN(Cc1ccc(-c2ccc(C(F)(F)F)cc2)cc1)C(=O)Cn1c(CCc2cccc(F)c2F)nc(=O)c2ccccc21", "inhibition": 3.3}
{"smiles": "CCCN(CCC)S(=O)(=O)c1ccc(C(=O)N2CCC(C(=O)OCC)CC2)cc1", "inhibition": 5.73}
{"smiles": "Cn1cnc(CCNC(=O)c2ccc(-c3cccc(-c4nc5ccccc5[nH]4)c3)cc2)c1", "inhibition": 0.81}
{"smiles": "CCc1c(CCNCC/C=C/CCNCCc2ccc(OC)c(OC)c2CC)ccc(OC)c1OC", "inhibition": 1.33}
{"smiles": "CCCC(C)NC(=O)[C@H](CC1CCCCC1)NC(=O)c1ccc(O)c(-c2ccc(OC)cc2)c1", "note": "(some centres undefined)", "inhibition": 0.19}
{"smiles": "CC1(C)N=C(N)N=C(NOCc2ccc(Cl)c(Cl)c2)N1", "inhibition": 1.13}
{"target": "Glucose transporter (Leishmania mexicana) (UniProt O61059)", "assay": "ST_JUDE_LEISH: Cytotoxicity at 2uM final concentration against transgenic Leishmania Mexicana promastigotes LmGT2 that are glucose transport deficient and complemented with the L. Mexicana glucose transporter 2. Activity is measured by DNA content using SYBR green in vitro", "format": "functional", "units": {"inhibition": "%"}}
{"smiles": "COc1ccc2ncc(F)c(CCN3CC[C@@H](CNCc4ccc5c(c4C)OCCO5)C3)c2n1", "inhibition": 52.1}
{"smiles": "c1ccc(-c2n[nH]cc2Nc2ccnc3ccccc23)nc1", "inhibition": 3.97}
{"smiles": "CCOc1cc(Cc2cnc(N)nc2N)ccc1OC", "inhibition": -0.73}
{"smiles": "O=C(Nc1cccc(OC2CCN(Cc3ccccc3)CC2)c1)c1ccc(Cl)c(Cl)c1", "inhibition": 3.44}
{"smiles": "CCCC(C)Nc1nc(C)cc(N[C@@H](Cc2ccccc2)C(=O)Nc2ccccc2)n1", "note": "(some centres undefined)", "inhibition": 0.41}
{"smiles": "Nc1cc(-c2ccc3ccccc3c2)nc2ccccc12", "inhibition": 13.7}
{"smiles": "c1ccc(Oc2ccc(Nc3ccnc4cc(-c5cccc(CNCCN6CCOCC6)c5)ccc34)cc2)cc1", "inhibition": 1.68}
{"smiles": "CCN(CCCN1CCCCC1)c1cc(C)nc(Nc2ccc(C)c(F)c2)n1", "inhibition": 6.2}
{"smiles": "O=C(Nc1cccc(C(F)(F)F)c1)c1cccc(S(=O)(=O)NCC2CCCN(Cc3ccccc3)C2)c1", "note": "(centres undefined)", "inhibition": 1.71}
{"smiles": "C=CCc1cc(Cc2cnc(N)nc2N)cc(CCC)c1OC", "inhibition": 8.6}
{"smiles": "Cc1ccc(C(=O)NC2C(=O)NC2c2ccccc2)c(C)c1", "note": "(centres undefined)", "inhibition": 2.37}
{"smiles": "CC[C@H](NC(=O)c1c(CC2CCN(CC(C)=O)CC2)c(-c2ccccc2)nc2ccccc12)c1ccccc1", "inhibition": 0.03}
{"smiles": "O=C(/C=C/c1ccc(Cl)c(Cl)c1)NCCCCCN1CCC(NC(=O)Nc2ccc(Cl)c(Cl)c2)CC1", "inhibition": 0.09}
{"smiles": "CCS(=O)(=O)c1ccc(/C(=N/OC)c2ccc[nH]2)cc1", "inhibition": 0.42}
{"smiles": "CCc1cn2c3c(cc(C(=O)N[C@@H](Cc4ccccc4)[C@H](O)CNC(C)(C)CCCC(C)C)cc13)N(C)S(=O)(=O)C2", "inhibition": 0.85}
{"smiles": "CN(C)CCN(C)Cc1ccc(-c2ccc(NC(=O)c3ccc(Cl)cc3)cc2)cc1", "inhibition": 7.17}
{"smiles": "COc1ccc2nccc([C@@H](O)CN3CCC(NCc4cc5oc(=O)[nH]c5cc4Cl)CC3)c2c1", "inhibition": -0.82}
{"smiles": "O=C(C1CCN(C(c2ccccc2)c2ccc(Cl)c(Cl)c2)CC1)N1CC=CC1", "note": "(centres undefined)", "inhibition": -0.23}
{"smiles": "CC(CNCc1cn(Cc2cc(Br)cc(Br)c2)c2ccccc12)CNc1cc(=O)c2ccccc2[nH]1", "note": "(centres undefined)", "inhibition": 1.07}
{"smiles": "Cc1c(C(=O)C2CC2CN2CCC(N3CCCCC3)CC2)sc2ccccc12", "note": "(centres undefined)", "inhibition": 2.09}
{"smiles": "COc1ccc2nc(-c3ccccc3)cc(NCCCNc3cc(-c4ccccc4)nc4ccc(OC)cc34)c2c1", "inhibition": 0.67}
{"smiles": "O=c1[nH]ccc2nc(N[C@@H]3CCCNC3)nc(Nc3ccc(S(=O)(=O)N4CCOCC4)cc3)c12", "inhibition": -0.68}
{"smiles": "COc1ccc2nccc([C@@H](O)CN3CCC(NCCOc4cc(F)cc(F)c4)CC3)c2c1", "inhibition": 4.32}
{"smiles": "CCCCCCNc1cc(C)nc2ccc(OC)cc12", "inhibition": 4.54}
{"smiles": "CN(Cc1cc(C(F)(F)F)cc(C(F)(F)F)c1)C(=O)C(Cc1ccc(F)cc1)C1CCCNC1", "note": "(centres undefined)", "inhibition": 6.9}
{"smiles": "O=C(CNCC1CCCCC1)Nc1cc(C(F)(F)F)ccc1Cl", "inhibition": 1.07}
{"smiles": "CCN(Cc1cccc2ccccc12)c1ccc2nc(N)nc(N)c2c1", "inhibition": 84}
{"smiles": "Cc1c(C(=O)Nc2cc(Sc3ccc(F)cc3)cc([N+](=O)[O-])c2)sc2ncn(Cc3cccc(F)c3)c(=O)c12", "inhibition": 7.11}
{"smiles": "O=C(NC(=O)c1ccccc1)NC1CCN(c2ccnc3cc(Cl)ccc23)C1", "note": "(centres undefined)", "inhibition": 0.92}
{"smiles": "CCCCCCN1CCCN(Cc2cccc(C(=O)Nc3ccc(C(C)(C)C)cc3)c2)CC1", "inhibition": 0.65}
{"smiles": "CCn1ccc2c(N3CCCCS3(=O)=O)cc(C(=O)N[C@@H](Cc3ccccc3)[C@H](O)CNC(C)(C)c3cccc(C(F)(F)F)c3)cc21", "inhibition": -1.56}
{"smiles": "O=C(Nc1ccc(-c2ccc(-c3nc4ccccc4[nH]3)cc2)cc1)Nc1ccc(Cl)c(Cl)c1", "inhibition": -4.96}
{"smiles": "COc1ccc(Cn2ccc3c4c(N)nc(N)nc4ccc32)cc1", "inhibition": 90.1}
{"smiles": "C=CCOc1ccc(C2C(C(=O)OC)=C(C)NC3=C2C(=O)c2ccccc23)cc1OC", "note": "(centres undefined)", "inhibition": 1.15}
{"smiles": "CCNC(C)(C)CN(Cc1ccc(-c2ccc(C(F)(F)F)cc2)cc1)C(=O)Cn1c(CCc2cccc(F)c2F)nc(=O)c2ccccc21", "inhibition": 2.34}
{"smiles": "CCCN(CCC)S(=O)(=O)c1ccc(C(=O)N2CCC(C(=O)OCC)CC2)cc1", "inhibition": 5.48}
{"smiles": "Cn1cnc(CCNC(=O)c2ccc(-c3cccc(-c4nc5ccccc5[nH]4)c3)cc2)c1", "inhibition": -1.62}
{"smiles": "CCc1c(CCNCC/C=C/CCNCCc2ccc(OC)c(OC)c2CC)ccc(OC)c1OC", "inhibition": -1.26}
{"smiles": "CCCC(C)NC(=O)[C@H](CC1CCCCC1)NC(=O)c1ccc(O)c(-c2ccc(OC)cc2)c1", "note": "(some centres undefined)", "inhibition": 2.85}
{"smiles": "CC1(C)N=C(N)N=C(NOCc2ccc(Cl)c(Cl)c2)N1", "inhibition": 1.84}
